High-throughput results deposited in PubChem BioAssay by several laboratories.
This is a sample that favours compounds with a hit; in the whole collection about 0.9% have one here.
Y pestis TopoI = Y. pestis Topo-I inhibition via cleavage products. Y. pestis Topo-I cleavage product accumulation, plate reader. activity, % at 10 µM. 360,000 tested, 0.064% active; in the data active means activity above about 50%, passing the limit was not always enough
SSB-PriA inh = inhibitors of Klebsiella pneumoniae PriA binding to SSB C-terminal tail | AID 1272365 | AlphaScreen SSBct-PriA binding, biotinylated peptide | 430,000 tested, 0.6% active | inhibition, % at 33 µM; in the data active means inhibition mostly above about 37%, no sharp cut-off; inactive means mostly below about 20%;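 further: plate controls were negative control peptide for no effect and reference peptide for full effect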
MazF activator = increases E. coli MazEF RNase cleavage of RNA; P0AE70; FAM/BHQ RNA-DNA oligo cleavage fluorescence, 5 h; activation, % at 20 µM; 350,000 tested, 0.32% active; AID 504720; in the data active means activation above about 50%
Target sequence (P0AE70 whole entry, looked up): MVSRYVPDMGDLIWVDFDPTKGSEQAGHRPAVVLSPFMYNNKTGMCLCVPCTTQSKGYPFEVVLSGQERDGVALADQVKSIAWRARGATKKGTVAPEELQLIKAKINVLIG
3CLpro inhibitor = SARS-CoV 3CLpro protease inhibition; 290,000 tested, 0.14% active; inhibition, % at 6 µM; AID 1706; P0C6X7; recombinant SARS-CoV 3CLpro, quenched FRET peptide cleavage; in the data active means inhibition above about 12%
Numbers without * were called inactive; i = inactive; ? = inconclusive; · = no result given; ! = not confirmed by another sample.

SMILES	Y pestis TopoI	SSB-PriA inh	MazF activator	3CLpro inhibitor
Cc1cc2cc(CNC(=S)NC(C)(C)C)ccc2n1C	·	47.9	·	·
Nc1ccc2nc(-c3ccccn3)[nH]c2c1	-23.9	96.1*	11.3	-8.8
FC(F)(F)c1cccc(Nc2ncnc3scc(-c4ccc(Br)cc4)c23)c1	·	-20.0	·	·
Cc1[nH][nH]c(=O)c1C(c1c(C)[nH][nH]c1=O)c1cn(Cc2ccccc2Cl)c2ccccc12	4.5	12.3	70.6*	3.2
Cc1cc2cc(CNC(=S)NC(C)(C)C)ccc2[nH]1	·	51.2	·	·
CCOC(=O)N1CCN(c2cc(NCCC(=O)O)c3c4c(onc24)-c2ccccc2C3=O)CC1	?	71.0	-30.3	0.1
O=C(c1ccc(F)cc1Cl)N1CCC(Cn2cccn2)CC1	·	37.0*	·	·
Cc1c(/C=N/n2cnnc2)c2ccccc2n1CCOc1ccc(Cl)cc1	6.7	·	113.0*	1.7
COC(=O)c1ccc(C(=O)Nc2nnc(-c3ccc4c(c3)CCCC4)o2)cc1	·	38.0*	·	·
COc1ccc(CCC(=O)Nc2cc(C)nn2-c2nc3c(cnn3-c3cccc(C)c3C)c(=O)[nH]2)cc1	·	-3.0	·	·
Cc1ccc(NC(=O)NNC(=O)COc2ccc([N+](=O)[O-])cc2)cc1C	-12.3	39.9*	-14.9	1.8
Cc1cc(C=O)c(C)n1-c1ccc(NC2CCCC2)c([N+](=O)[O-])c1	13.6	67.5*	2.7	·
CO/N=C/c1ccc(N2CCOCC2)c([N+](=O)[O-])c1	8.8	·	-5.7	-0.2
Cc1cccc(Nc2nc(N)c([N+](=O)[O-])c(N3CC(C)CC(C)C3)n2)c1 (configuration not stated)	26.5	50.1*	-2.8	3.4
Cc1ccc2nc(N3CCN(CCO)CC3)nc(-c3ccccc3)c2c1	12.8	38.0*!	4.6	-2.5
Cc1c(NC(=O)Nc2ccc(Cl)cc2)c(=O)n(-c2ccccc2)n1C	-4.6	-6.7	8.1	-0.5
CNC(=S)NNC(=O)c1ccccn1	·	152.5*	·	·
O=C(CSc1cccc2cccnc12)Nc1cc(Cl)cc(Cl)c1	·	56.8*	·	·
C(=Cc1c[nH]c2ccccc12)c1nccc2ccccc12	-27.1	3.7	113.1*	·
Cc1cc2cc(CNC(=S)Nc3ccc(OC(F)F)cc3)ccc2[nH]1	-15.2	73.3*	16.4	4.6
O=C1c2ccccc2C(=O)N1CC1c2ccccc2CCN1C(=O)C1CCCCC1 (configuration not stated)	21.2	1.2	0.9	-5.0
O=C(NC(c1ccccc1)c1ccccc1)N(Cc1cnc2ccccn12)c1ccccc1	·	44.0*	·	·
O=C1c2ccccc2-c2onc3c(N4CCN(CCO)CC4)cc(N4CCN(C(=O)c5ccco5)CC4)c1c23	42.3	80.3*	-17.9	-0.9
O=C(NCc1ccco1)c1csc(Nc2ccc(OC(F)(F)F)cc2)n1	·	7.0	·	·
Nc1ccc2nc(-c3ccccc3)[nH]c2c1	6.1	16.2	7.9	-0.9
SMILES	Y pestis TopoI	SSB-PriA inh	MazF activator	3CLpro inhibitor
O=[N+]([O-])c1ccc(C=NNc2ccc3ccccc3c2)o1	·	55.3*	·	·
N#Cc1ccc(CN2CCN(C(=O)c3cn(Cc4ccccc4)nc3-c3cccnc3)CC2)cc1	25.5	6.5	6.1	·
CCCN1CCCc2cc(CCNC(=O)c3ccc(F)c(F)c3)ccc21	·	45.0	·	·
CC(C)Sc1ccc(CC(=O)NCc2cnn3ccccc23)cc1	·	1.0	·	·
Cc1c(Cl)cccc1NC(=O)CSc1nnc2ccc(-c3cccnc3)nn12	·	-19.0	·	·
O=C(CSc1nc2cc(Cl)ccc2s1)NCc1ccc2c(c1)OCO2	20.1	1.6	63.5*	-2.3
O=[N+]([O-])c1cc(CN2CCOCC2)c2cccnc2c1O	·	92.4*	2.3	2.4
COc1ccc(S(=O)(=O)NCC(c2cccnc2)N2CCN(c3ccccc3F)CC2)cc1 (configuration not stated)	·	19.0	·	·
Cc1ccc(C(=O)c2sc3c(c2N)c(=O)[nH]c(=O)n3CCc2ccccc2)cc1	160.4*	4.2	-48.9	3.8
COc1ccc(Cl)cc1NC(=O)C1CCCN(c2ccc(-c3ccco3)nn2)C1 (configuration not stated)	·	8.0	·	·
Nc1c(C(=O)Nc2ccccc2F)nnn1-c1ccc(Cl)c(Cl)c1	·	-9.0	·	·
O=c1[nH]c2ccc(N=Cc3c(O)ccc4cc(Br)ccc34)cc2[nH]1	0.8	4.0	256.0*	3.8
COc1ccc(CNC(=O)c2cc3c(=O)n4ccccc4nc3n(Cc3cccnc3)c2=N)cc1	-1.7	3.3	556.7*	-7.2
CCOC(=O)C1CCN(c2ccc(S(=O)(=O)C(F)(F)F)cc2[N+](=O)[O-])CC1	·	35.0*	·	·
CN1c2ccccc2N(C)C1(C)c1ccccc1	4.5	41.9*	13.3	0.1
CCN(CC)CCn1c(O)c(N=O)c2ccccc21	9.9	-5.5	10.0	5.3
CCOC(=O)CSC(CC)C(=O)Nc1nnc(-c2ccccc2Cl)s1 (configuration not stated)	·	-6.0	·	·
CCCOc1ccc(C2=CC(=O)C[C@H](c3ccc(OC)cc3)C2)cc1	60.3*	7.2	-5.6	·
CCN(CC)CCn1c2ccccc2c(=O)c2c(O)ccc(O)c21	-17.1	53.9*	19.4	·
O=C(O)CCCNc1cc(N2CCN(C(=O)c3ccco3)CC2)c2noc3c2c1C(=O)c1ccccc1-3	24.6	40.6*	-119.9	2.9
Cc1ccn(-c2ccc(Nc3ccc(NC(=O)c4ccco4)cc3)nn2)n1	·	55.0*	·	·
NC(=O)c1cc(-c2ccccc2)sc1NC(=O)Cc1ccc(S(=O)(=O)N2CCOCC2)s1	-6.7	2.1	13.3	19.4*
Oc1ccc(CSC2CCCCC2)c2cccnc12	·	69.2*	·	·
Cc1nc2cc(NC(=O)c3ccc([N+](=O)[O-])s3)ccc2s1	-5.1	-3.5	5.2	-1.4
Cc1cc2cc(CNC(=O)Nc3ccccc3)ccc2[nH]1	-0.4	44.0*!	3.4	-0.6
SMILES	Y pestis TopoI	SSB-PriA inh	MazF activator	3CLpro inhibitor
Nc1nn(S(=O)(=O)c2cccc3nsnc23)cc1-c1ccc(Br)cc1	1.5	41.9*	5.2	5.9
COc1ccc(NC(=O)c2c(OC)cccc2OC)c(OC)c1	-7.0	66.9*	8.7	-2.2
CC(C)(C)N=C1NN=C(c2cc3ccccc3o2)CS1	-0.3	42.2*	-7.0	-5.0
COc1ccc(-c2[nH]n(-c3ccc([N+](=O)[O-])cc3)c(=O)c2C=NCc2ccc(F)cc2)cc1	0.4	4.3	80.7*	5.1
Nc1ccccc1-c1n[nH]c(-c2ccccn2)n1	·	107.0*	·	·
CON=Cc1ccc(N2CCCC2)c([N+](=O)[O-])c1	·	38.7*	·	·
O=C(CSc1ccccc1)Nc1cc(S(=O)(=O)N2CCOCC2)ccc1N1CCOCC1	13.6	-4.5	75.6*	3.5
O=C(N[C@H]1CCN(Cc2noc(-c3ccccc3)n2)C1)c1ccc2c(c1)OCO2	·	-9.0	·	·
CN(C)S(=O)(=O)c1ccc(C(=O)NCCn2ccc(-c3ccccn3)n2)cc1	·	-5.0	·	·
COCCN1CSC(=S)N(Cc2ccco2)C1	-2.4	-11.0	1.0	-2.1
CCCCCCSCc1ccc(O)c2ncccc12	·	82.8*	·	·
NCCSc1c(-c2ccc(Br)cc2)[nH]c2ccccc12	·	20.0	·	·
COc1ccc(C(=O)n2nc(C)cc2C)cc1OC	1.4	-11.4	2.4	-1.6
Cc1ccc(C)c2sc(NC(=O)CN3C(=O)CCC3=O)nc12	7.6	1.0	-13.3	4.8
O=[N+]([O-])c1ccc(N2CCCC2)cc1N1CCOCC1	·	57.2	·	·
O=C(Nc1ccc(Cl)cc1)c1cc(Br)ccc1OCC(=O)N1CCOCC1	5.2	43.8*	4.3	6.2
